The panel holds about 79,000 compounds, 15% with a hit somewhere; the sample as a whole holds those more often. Unmarked numbers belong to inactive results. Rule as the data show it: active = growth inhibition above about 70%; inactive = the rest.
Experiment: NCI Yeast Anticancer Drug Screen. Data for the cln2 rad14 strain (AID 165);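 also: 0% = growth equal to vehicle treated cultures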
Settings: S. cerevisiae cln2 rad14 strain, at 50.0 µM, active compounds read high
Method: Growth inhibition of yeast strains with defined genetic alterations is measured as a screen for potential anti-cancer activity. Selected strains with alterations in DNA damage repair or cell cycle control were exposed to compounds and growth inhibition was measured relative to vehicle treated controls. The strain used in this assay is cln2 rad14

SMILES | growth inhibition
Cc1cccc(CCl)c1 | -0.45%
CCCCCCCCCCCCCCCC(=O)OCC1OC(OC)C2NP(=O)(N(CCCl)CCCl)OC1C2O (stereo not given) | -20.9%
CC(CN1NC12CCCC2)N1NC12CCCC2 (stereo not given) | 24.4%
CCOP(O)OCC | 23.9%
CC(=O)N(N=O)c1cc(Cl)ccc1Cl | -2.15%
CC1(C)OC2OCCC(N=[N+]=[N-])C2O1 (stereo not given) | -29.8%
COc1ccc2[se]c(C)nc2c1 | -2.6%
Nc1ccc2c(c1)Oc1ccc(N)cc1O2 | 15.1%
NC(=O)c1cccc([As]=O)c1 (stereo not given) | -18.6%
C1=C[N-]c2c3c(ccc2=C1)=CC=C[N-]3.C1=C[N-]c2c3c(ccc2=C1)=CC=C[N-]3.C1=C[N-]c2c3c(ccc2=C1)=CC=C[N-]3.[Co+3].[O-][Cl+3]([O-])([O-])O | -26.1%
CCCCCSP(SCCCCC)c1ccccc1 | 37.6%
CCOP(=O)(O)SP(=O)(O)OCC.[Zn+2] | 2.9%
CC([NH-])C[NH-].CC([NH-])C[NH-].[Cl-].[Cl-].[Co+3].[O-][Cl+3]([O-])([O-])O (stereo not given) | 25.6%
O=C1NC(=S)NC(=O)C1=Cc1ccc2ccccc2n1 | 8.4%
CN1CCC(O)(c2ccccc2)C(C(O)c2ccccc2)C1 (stereo not given) | -8.55%
CCCCCCCBr | 0.6%
C1CC[N-]CC1.C1CC[N-]CC1.[Cl][Pt+2]([Cl])([Cl])[Cl] | -48.9%
CCOC(=O)N[N+]12CCN(CC1)CC2 | -12.9%
NC(=O)C(N)C(F)c1ccccc1 (stereo not given) | -13.6%
Oc1cccc(-c2ccccc2)c1 | 5.35%

SMILES | growth inhibition
Clc1cccc(Cl)c1C(Cl)Cl | -4.4%
CC(O)C[As](=O)(O)c1cccc(Cl)c1 (stereo not given) | -0.7%
CCOC(=O)CNCCC1(CC)C(=O)NC(=O)NC1=O | -37.2%
ClCc1nc(-c2ccco2)no1 | -42.5%
O=NNc1cnc2ccccc2n1 | -5.4%
Clc1cccc2nncc(N3CC3)c12 | -6.2%
CSc1ccc([As](=O)(O)O)cc1 | 24.3%
O=C(O)C(O)(Cl)c1cccs1 (stereo not given) | -16.6%
CC(=O)c1ccc(Br)cc1 | 8.7%
Nc1cc([N+](=O)[O-])cc([N+](=O)[O-])c1 | 4.9%
CC(=O)Nc1cccc([As+](C)(C)C)c1 | -22.2%
ClCCN(CCCN(CCCl)c1ccccc1)c1ccccc1 | -8.25%
N#CN | -16.1%
Cc1ccc(S(=O)(=O)OC2CN3CCC2CC3)cc1 (stereo not given) | 26.8%
O=S(c1ccc(Cl)cc1)c1ccc(Cl)cc1 | -66.2%
OC[C@@H](O)[C@@H](O)CO | 15.2%
BrP(Br)(c1ccccc1)(c1ccccc1)c1ccccc1 | 25.4%
CCC1(c2ccc(C)cc2)C(=O)NC(=S)NC1=O | 28.6%
CCCCOP(O)(=S)OCCCC.[Y] | 25.4%
CC(=O)c1ccccc1N=Nc1ccc(N(CCCl)CCCl)cc1C | 0.95%
